PubChem BioAssay (NCI)
About 79,000 compounds went through this panel and 15% of them were active in at least one assay; those are over-represented in the sample as a whole. Active and inactive are the calls of the source. Cut-off read from the data, not from the text of the source: active = growth inhibition above about 70%; inactive = the rest. Where a SMILES comes first, the peptide text is derived from it. The star is where a group is joined. Myristoyl = CCCCCCCCCCCCCC(=O)*; Boc = CC(C)(C)OC(=O)*; OtBu = CC(C)(C)O*

Tests used:
[1] = NCI Yeast Anticancer Drug Screen. Data for the rad50 strain (AID 155);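 note: 0% = growth of vehicle-only cultures of the same strain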; conditions: S. cerevisiae rad50 strain growth inhibition; at 50.0 µM; active compounds read high
In short: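 Compounds were tested on a yeast strain with an engineered DNA damage repair alteration; the reported value is growth inhibition normalised to vehicle treatment.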

[2] = NCI Yeast Anticancer Drug Screen. Data for the mec2-1 strain (AID 157); conditions: S. cerevisiae mec2-1 strain, at 50.0 µM, active compounds read high
In short: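 Mutant yeast (mec2-1) grown with compound; growth inhibition relative to vehicle control reported.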

[3] = NCI Yeast Anticancer Drug Screen. Data for the sgs1 mgt1 strain (AID 161);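 note: 0% = growth of cultures given vehicle only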; conditions: S. cerevisiae sgs1 mgt1 strain, at 50.0 µM, active compounds read high
In short: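 Yeast cells carrying a defined DNA-repair defect were exposed to test compounds. Growth inhibition was measured relative to vehicle-treated controls.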

[4] = NCI Yeast Anticancer Drug Screen. Data for the cln2 rad14 strain (AID 165);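 note: 0% = growth equal to vehicle treated cultures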; conditions: S. cerevisiae cln2 rad14 strain, at 50.0 µM, active compounds read high
In short: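 Readout is yeast growth inhibition versus vehicle-treated controls, using a strain with cln2 and rad14 alterations exposed to compound.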

[5] = NCI Yeast Anticancer Drug Screen. Data for the bub3 strain (AID 167); conditions: S. cerevisiae bub3 mutant strain, at 50.0 µM, active compounds read high
In short: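 Growth of a checkpoint-deficient yeast mutant is measured after compound exposure. Values represent inhibition relative to vehicle.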

[6] = NCI Yeast Anticancer Drug Screen. Data for the mlh1 rad18 strain (AID 175); conditions: S. cerevisiae mlh1 rad18 strain growth inhibition; at 50.0 µM; active compounds read high
In short: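 Genetically defined yeast (DNA repair-deficient) exposed to compounds; growth inhibition determined relative to vehicle.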

Measured: growth inhibition

O=C(c1ccc(C2CCCCC2)cc1)C(C(c1ccccc1)N1CCOCC1)N1CCOCC1 (stereo not given)
inactive: [1] -54.7% | [2] -16.6% | [3] -19.9% | [4] -10.6% | [5] -3.75% | [6] 23.9%

CCOC(=O)NC(Nc1ccc(OC(F)(F)F)cc1)(C(F)(F)F)C(F)(F)F
inactive: [1] -8.7% | [2] -8.2% | [3] -39.1% | [4] -1.25% | [5] -19.9% | [6] -0.3%

C=C(Cl)C(C)(Cl)CCC(Cl)C(C)(C)Cl (stereo not given)
inactive: [1] 21.9% | [2] 16.4% | [3] 29.6% | [4] 42.5% | [5] 32.2% | [6] 25.3%

CCS(=O)CCO (stereo not given)
inactive: [1] -22.7% | [2] -20.4% | [3] -15.8% | [4] -21.8% | [5] 10.8% | [6] -14.2%

CCCCCCCCCCCCCC(=O)NCC(=O)NC(C)C(=O)NC(CCCNC(=N)N)C(=O)NC(C)C(=O)NC(CO)C(=O)NC(C(=O)NC(CC(C)C)C(=O)NC(CO)C(=O)NCC(=O)NCC(=O)NC(CCC(=O)O)C(=O)NC(CC(C)C)C(=O)NC(CC(=O)O)C(=O)NC(CCCNC(=N)N)C(=O)NC(Cc1c[nH]c2ccccc12)C(=O)NC(Cc1ccc(O)cc1)C(N)=O)C(C)C (stereo not given) (Myristoyl-GARASVLSGGELDRWY-NH2; configuration not given here)
inactive: [1] -4% | [2] -6.9% | [3] -12.7% | [4] 8.8% | [5] -40.4% | [6] -6.5%

c1ccc(CNCCN(Cc2ccccc2)Cc2ccccc2)cc1
inactive: [1] 31.6% | [2] -1.8% | [3] 36.4% | [4] -11.8% | [5] 30.4% | [6] 25.7%

C1=C2/CC[C@H](Sc3ccccc3)[C@H]2C2(CCCCC/1)OCCO2
inactive: [1] 13.8% | [2] -19% | [3] -6.45% | [4] -1.05% | [5] 13.2% | [6] -4.05%

CC(C)(C)OC(=O)CC(NC(=O)OC(C)(C)C)C(=O)NC(Cc1ccccc1)C(N)=O (stereo not given) (Boc-Asp(OtBu)-Phe-NH2; configuration not given here)
inactive: [1] -23.1% | [2] 6.85% | [3] -3.85% | [4] 35.5% | [5] 13.5% | [6] -11.3%

O=S1(=O)CC=CC1
inactive: [1] -10.2% | [2] 3.45% | [3] -7.95% | [4] 13.2% | [5] 11.9% | [6] 3.15%

O=C(O)CCC1(c2ccccc2)NC(=O)NC1=O (stereo not given)
inactive: [1] -39.1% | [2] -2.85% | [3] -18.4% | [4] -37% | [5] -1.1% | [6] -6.75%

C/C(=C/c1c(C)c([N+](=O)[O-])c(C)c(C)c1[N+](=O)[O-])C(=O)O
inactive: [1] -3.3% | [2] 38.8% | [3] 14.7% | [4] 11.4% | [5] 30.9% | [6] 37%

CC(=O)CC(C)(C)NC(=S)Nc1ccc(O)cc1
active: [1] 99.7% | [2] 99.5% | [3] 99.8% | [4] 98.8% | [5] 99.8% | [6] 99.8%

O=C(Nc1nc2ccc([N+](=O)[O-])cc2s1)C(=O)C(C(=O)c1ccncc1)C1OC(=O)c2ccccc21 (stereo not given)
inactive: [1] 24.1% | [2] 9.25% | [3] -19.5% | [4] 39.2% | [5] 49.8% | [6] 27.3%

CN(Cc1cnc2nc(N)nc(N)c2n1)c1ccc(C(=O)NC(CCCCN)C(=O)O)cc1 (stereo not given)
inactive: [1] -0.05% | [2] -9.4% | [3] -0.05% | [4] -15.8% | [5] -2.05% | [6] 30.9%

COc1ccc(Cl)cc1NC(=O)Nc1ccc(S(N)(=O)=O)cc1
inactive: [1] 9.7% | [2] 8% | [3] 4.85% | [4] 18.1% | [5] 19.1% | [6] 9.65%

O=c1[nH]c2cc3[nH]c(=O)c(=O)[nH]c3cc2[nH]c1=O
inactive: [1] -21.8% | [2] -16.6% | [3] -6.7% | [4] 8.85% | [5] -5.7% | [6] -17.2%

COSCCCC(C)=O
inactive: [1] 25.5% | [2] 4% | [3] -5.15% | [4] 13.8% | [5] 6.55% | [6] 13.8%

O=C(C[n+]1ccnc2ccccc21)c1ccc(Br)cc1
inactive: [1] 15.7% | [2] -3.05% | [3] 2% | [4] 6.45% | [5] -6.6% | [6] 13%

CC(=O)Nc1cccnc1
inactive: [1] -18.1% | [2] -3.85% | [3] 4.85% | [4] -21.1% | [5] -19.9% | [6] -2.45%

CCc1cccc(OC(=O)CCl)c1
inactive: [1] 3.1% | [2] 7.5% | [3] -1.65% | [4] -24.4% | [5] -17.8% | [6] -5.1%

O=C(O)CCC(=O)c1ccc2c3c(cccc13)CC2
inactive: [1] 22.6% | [2] 0.9% | [3] 15.2% | [4] 46% | [5] 21.5% | [6] 36%

COc1ccc(C2C3=C(CCCC3=O)OC3=C2C(=O)CCC3)cc1
inactive: [1] -6.85% | [2] 1.4% | [3] -16.2% | [4] -17.2% | [5] 9.65% | [6] 12.7%

O=C1c2cccc(S)c2C(=O)c2cccc(S)c21
inactive: [1] -21.5% | [2] -11.3% | [3] -9.75% | [4] 4.7% | [5] 5.35% | [6] -15.5%

N/N=C(\Cc1ccccc1)NN=C(N)N
inactive: [1] 13.6% | [2] -11.2% | [3] 14.8% | [4] 20.1% | [5] -9.45% | [6] 20.3%

CCCC1(CCC)NC(=O)N(CC(N)=O)C1=O
inactive: [1] 7.45% | [2] 0.1% | [3] -9.5% | [4] -20.6% | [5] -9.1% | [6] 16.1%

COc1ccc(N=C2C(=Nc3ccc(OC)cc3)N(c3ccc(OC)cc3)C(=S)N2C)cc1
inactive: [1] 19% | [2] -7.1% | [3] -39% | [4] -12% | [5] -7.65% | [6] 13.5%

CC1=C2CC/C(C)=C/CCC3(C)OC3CC/C(C)=C/C2OC1=O (stereo not given)
inactive: [1] -8.7% | [2] -21.9% | [3] 13.3% | [4] 15.6% | [5] 5.25% | [6] -20.1%

Nc1ccc(F)c(F)c1
inactive: [1] 4.3% | [2] -6.65% | [3] 14.2% | [4] -20% | [5] 2.65% | [6] 13.8%

Nc1ccnc2n[nH]nc12
inactive: [1] -3.7% | [2] -2% | [3] -19.1% | [4] -9.05% | [5] 5.05% | [6] -26.8%

C/C(=C\c1ccccc1)C(=O)c1c(C)cc(C)cc1C
inactive: [1] 26.9% | [2] -2.9% | [3] 11.1% | [4] -0.2% | [5] -5.45% | [6] -11.8%

C/C(=N/Nc1ccc([N+](=O)[O-])cc1[N+](=O)[O-])C1=CCCCC1
inactive: [1] -0.2% | [2] -1.35% | [3] -0.95% | [4] -4.8% | [5] 3.15% | [6] -4.85%

CC(C)CNC(=S)N/N=C/C=C/c1ccc([N+](=O)[O-])cc1
inactive: [1] 4.2% | [2] 10.4% | [3] 23.4% | [4] -16.7% | [5] 2.7% | [6] 23.3%

COc1ccc(/C(=C/n2ccnc2)C(=O)c2ccc(OC)c(OC)c2)cc1
inactive: [1] -41.6% | [2] -18.7% | [3] -44.8% | [4] 5.8% | [5] -25.4% | [6] -44.5%

O=C1C=C(Nc2ccc(S(=O)(=O)Nc3ncccn3)cc2)c2ccccc2C1=O
inactive: [1] 27.4% | [2] 41.5% | [3] 50.1% | [4] 30.8% | [5] 18.9% | [6] 44.6%

Oc1ccc(OCc2ccccc2)cc1CN1CCOCC1
inactive: [1] 17.2% | [2] 7.85% | [3] 27.3% | [4] 7.15% | [5] 22.9% | [6] 34.5%

c1nc2c([nH]1)CNCC2
inactive: [1] -3.05% | [2] -11.2% | [3] -9.05% | [4] -65.7% | [5] -12.2% | [6] 5%

COC(=O)C12c3ccccc3C(c3ccccc31)c1c(N=O)ccc(NO)c12
active: [1] 99.2% | [2] 99.3% | [3] 99.1% | [4] 98.7% | [5] 99% | [6] 99%

CC1CCC(C(C)(C)NO)C(=O)C1 (stereo not given)
inactive: [1] -2.8% | [2] 0% | [3] -4.8% | [4] -8.1% | [5] -2.1% | [6] 0.7%

CC1=NN(C(=O)CC(=O)Nc2cccc(Cl)c2)C(=O)C1N=Nc1ccc(S(=O)(=O)c2ccc(N=NC3C(=O)N(C(=O)CC(=O)Nc4cccc(Cl)c4)N=C3C)cc2)cc1 (stereo not given)
inactive: [1] 36.5% | [2] 15.2% | [3] 23.4% | [4] -1.9% | [5] -25.4% | [6] 22.4%

COc1cc2c(cc1C1=NC(C)(C)CO1)OCO2
inactive: [1] -7.35% | [2] -18.7% | [3] -28.9% | [4] -0.6% | [5] -24.1% | [6] -49.2%
